Assay results as given in the supplement of paper PMC6555819.

Legend:
Assay in all cases: PBM binding z-score (relative to random genomic background probes); higher = stronger binding; sequences stand for … in GC…GCGATTGACAGCGTAGAATGAAGG
[1] = tested on: FXR:RXRa (NR concentration 270 nM, RXRa partner concentration 90 nM)
Procedure, shortened: (§1)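 On custom Agilent 4×180K arrays, double-stranded probes with 34-nt variable regions carried direct-repeat seeds, single-nucleotide variants, half-site ablations or random human genomic background. Ligand-free nuclear receptor dimers were applied for 1 h, and binding was read with antibodies against each partner (one per run). Binding z-scores come from regression-normalized fluorescence, with the random background probes as reference.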

[2] = tested on: LXRa:RXRa (NR concentration 270 nM, RXRa partner concentration 90 nM)
Procedure, shortened: as §1

[3] = tested on: LXRa homodimer (NR concentration 270 nM)
Procedure, shortened: as §1

[4] = tested on: LXRb:RXRa (NR concentration 270 nM, RXRa partner concentration 90 nM)
Procedure, shortened: as §1

[5] = tested on: LXRb homodimer (NR concentration 270 nM)
Procedure, shortened: as §1

[6] = tested on: PPARa:RXRa (NR concentration 270 nM, RXRa partner concentration 90 nM)
Procedure, shortened: as §1

[7] = tested on: PPARg:RXRa (NR concentration 180 nM, RXRa partner concentration 90 nM)
Procedure, shortened: as §1

[8] = tested on: PPARg:RXRa 270nM:90nM, anti-RXR (NR concentration 270 nM, RXRa partner concentration 90 nM)
Procedure, shortened: as §1

[9] = tested on: PPARg:RXRa 30nM:10nM, anti-RXR (NR concentration 30 nM, RXRa partner concentration 10 nM)
Procedure, shortened: as §1

[10] = tested on: PPARg:RXRa 90nM:30nM, anti-RXR (NR concentration 90 nM, RXRa partner concentration 30 nM)
Procedure, shortened: as §1

[11] = tested on: PPARg:RXRa DBDmut IVT, anti-RXR (DBD mutation: RXRa K156A/R161A, NR concentration 270 nM, RXRa partner concentration 90 nM)
Procedure, shortened: as §1

[12] = tested on: PPARg:RXRa IVT, anti-PPARg (NR concentration 270 nM, RXRa partner concentration 90 nM)
Procedure, shortened: as §1

[13] = tested on: PPARg DBDmut:RXRa IVT, anti-PPARg (DBD mutation: PPARg1 K132A/R137A, NR concentration 270 nM, RXRa partner concentration 90 nM)
Procedure, shortened: as §1

[14] = tested on: PPARg DBDmut IVT, anti-PPARg (DBD mutation: PPARg1 K132A/R137A, NR concentration 270 nM)
Procedure, shortened: as §1

[15] = tested on: PPARg homodimer (NR concentration 180 nM)
Procedure, shortened: as §1

[16] = tested on: PXR:RXRa (NR concentration 270 nM, RXRa partner concentration 90 nM)
Procedure, shortened: as §1

[17] = tested on: PXR homodimer (NR concentration 270 nM)
Procedure, shortened: as §1

[18] = tested on: RARa:RXR (NR concentration 270 nM, RXRa partner concentration 90 nM)
Procedure, shortened: as §1

[19] = tested on: RARa homodimer (NR concentration 270 nM)
Procedure, shortened: as §1

[20] = tested on: RARb:RXRa (NR concentration 270 nM, RXRa partner concentration 90 nM)
Procedure, shortened: as §1

Sequence	PBM binding z-score [1]	PBM binding z-score [2]	PBM binding z-score [3]	PBM binding z-score [4]	PBM binding z-score [5]	PBM binding z-score [6]	PBM binding z-score [7]	PBM binding z-score [8]	PBM binding z-score [9]	PBM binding z-score [10]	PBM binding z-score [11]	PBM binding z-score [12]	PBM binding z-score [13]	PBM binding z-score [14]	PBM binding z-score [15]	PBM binding z-score [16]	PBM binding z-score [17]	PBM binding z-score [18]	PBM binding z-score [19]	PBM binding z-score [20]
TAGCCTAGGGCATTGGGCCAGTATAGTACGCATC	-0.339	-0.336	-0.318	-0.673	-0.892	-0.0901	0.887	0.225	-0.369	-0.368	0.771	1.87	-0.149	-0.898	-1.01	-0.62	-0.779	-0.444	-1.17	1.08
AATCAAAGTTCAGGACGAGGTAACGTAAAGCACG	3.75	4.39	2.25	2.03	0.58	3.2	2.07	2.19	0.724	1.26	-0.649	0.571	0.569	0.969	1.98	2.9	1.19	2.55	1.39	4.19
ATCTCTAGGTAAAGTTTAGTGAAAGATCGATAGA	0.0185	0.132	-0.104	0.124	0.703	0.485	0.873	1.36	0.722	1.25	2.35	1.77	1.78	1.51	0.509	0.187	0.339	-0.0938	1.15	0.584
GCGACCGGGGCATCAGCAGGTTACCATAACTTAA	0.256	0.277	-0.271	0.643	-0.263	1.17	0.512	-0.0952	-0.743	-0.899	0.0389	0.384	-1.59	-1.19	0.373	0.411	-0.173	0.981	-0.42	1.3
TCGAGTAGGCTACCAATGGGGCATTCAGCTTTCT	-0.523	-0.102	-1.06	-0.127	-1.18	0.0161	-0.358	0.198	1.19	0.625	1.55	0.414	-0.67	-1.72	-1.23	-0.438	-0.888	-0.72	-1.3	-0.208
CCGGCTGGGGCAAGGTTACCATAACGCACAGCCA	0.218	0.386	-0.338	0.353	-1.36	1.09	1.04	0.822	-0.299	0.627	-0.429	0.466	-1	-1.85	0.0716	0.337	-0.654	0.922	-0.728	1.64
AGATGTAGGTTAGCTGGGGTCATTCAGACTAGGC	4.46	5.57	2.58	4.53	1.17	4.85	5.03	4.61	2.17	3.72	5.87	5.76	1.86	0.481	2.31	6.19	3.97	5.41	0.958	3
CAAACTAGGTCACCGGAAGCTCAAAGTCCGCATG	4.54	2.93	0.559	2.24	0.297	5.45	9.51	7.22	5.15	7.39	8.73	9.13	6.78	2.89	2.58	1.9	0.365	3.19	1.19	4.38
ATACCAAGGTGATCGTGAGGTCGATGATACTAAC	1.46	0.961	0.482	0.993	-0.149	1.34	0.934	0.585	0.169	0.24	0.508	1.52	0.609	0.528	0.828	1.91	0.391	1.9	0.262	1.55
CAAACTTGGTCACGAAAGGTCAAAGTCGAATGAC	5.56	6.11	5.72	5.74	2.04	5.22	4.84	5.24	2.75	4.59	2.71	4.16	0.428	0.593	4.33	6.21	1.66	6.77	3.25	4.68
CCAGACAGGTGAAAGGTAACTCATTCTGGTACGC	0.79	0.853	0.0278	1.09	-0.276	3.51	5.48	6.19	3.72	6.34	2.34	3.01	-0.114	-0.175	1.3	1.12	0.37	2.12	1.09	1.4
CGTCCAGGGTCAAGGTCAGTGAAAGAGACTCGAA	7.27	4.72	0.165	4.58	-0.131	6.04	6.91	6.41	3.27	5.71	1.82	4.14	0.455	0.241	3.01	4.77	0.845	5.13	1.53	5.23
TCTATTAGTTGAAGGGCAACCTACGAGTCCGTTT	0.82	0.87	0.394	0.789	0.451	0.702	0.121	1.88	3.44	2.53	2.23	0.488	0.411	0.817	1.5	0.858	1.18	0.893	1.08	1.57
AGTCAAAGTTCATATAGGTAACGTAAGATATGCT	6.32	5.7	5.15	3.66	2.13	4.62	6.76	6.08	3.4	5.1	0.943	3.97	1.58	0.96	2.46	4.96	5	3.57	1.52	4.69
AGTCAAAGTTAAGGACGAGGTAACGTAAAGCACG	-0.0625	-0.031	-0.464	-0.186	-0.644	0.245	0.85	0.357	0.301	0.179	-0.606	0.576	-0.425	0.362	-0.757	-0.127	0.18	1.19	0.205	0.889
ATCTCTAGGTAAAGTTCAGTAAAAGATCGATAGA	1.06	1.77	1.7	1.29	0.992	2.18	2.91	4.22	2.52	4.14	2.04	2.45	1.82	0.984	2.05	2.07	2.09	1.42	2.26	2.82
ACTCGGAGGACAATGGTCAGAGCTACGCCAGTGA	-0.187	-0.512	-0.435	-0.708	-0.881	-0.704	0.723	0.466	-0.281	-0.00366	-0.21	-0.421	-1.67	-0.609	-0.576	-0.593	-0.561	-0.488	-0.119	1.23
TCTAGCAGGCCAGAGGGTCACTGAAGAGGTACGG	0.95	1.08	-0.818	1.01	-1.1	2.79	1.69	2.79	1.92	2.4	1.24	0.963	-0.7	-1.2	0.503	1.53	-0.448	2.29	-0.0509	2.34
TCATATGGGTAAAGGTGAAAGTCGAACGATATGA	0.574	1.13	-0.287	1.09	-0.607	3.53	5.17	5.52	4.64	5.69	3.36	3.75	1.24	0.532	0.852	0.764	-0.418	1.66	0.221	1.79
ATCGAAAGGTTGAGGTGAGTATAGAGAAAGGGAA	0.898	0.95	-0.00942	0.744	0.158	1.86	0.625	0.616	0.531	0.337	-0.0233	1.04	1.15	1.07	0.793	0.751	0.241	1.37	0.673	1.79
GCTGCTAGGTCAGGTTGGTCAGCTACCGGGTACG	1.12	0.526	-0.544	0.265	-0.337	1.4	0.0957	0.884	-0.631	0.221	2.57	2.37	-0.857	-0.886	0.811	0.288	-0.331	0.391	-0.864	3.32
AGAATGAGGTTATACGTAGATTAGGGAAGAAAGT	2.38	1.89	0.103	1.74	0.111	3.21	2.37	2.4	0.937	1.76	3.81	2.24	1.48	1	0.912	1.38	0.713	1.72	0.516	1.63
ATATGTAGGTTAGCTGGGGTCATGCAGACTAGGC	4.32	5.63	1.92	4.51	0.764	5.44	6.19	5.5	3.22	5.13	6.73	6.58	3.11	1.46	3.23	6.14	2.18	5.87	1.4	3.44
ATATGTAGGTTATATCCGGGTCATTCAGGCTATG	2.15	4.34	3.29	2.93	1.44	4.19	4.45	4.07	1.69	3.33	6.81	6.59	5.13	2.59	3.38	3.78	2.63	3.9	1.12	2.13
TCATCTAGGTAATACAGGTGAAAGTCGGCATCTA	0.88	0.831	0.409	0.796	0.445	2.05	1.29	2.5	3.85	3.22	4.07	4.08	1.3	1.36	0.913	0.275	0.512	0.694	1.29	0.575
AATACAGGGTCACTAGACCAGAGTAGGTACGAAT	5.74	4.72	0.962	3.65	0.659	5.33	6.24	5.76	2.72	4.31	2.98	4.48	1.64	0.757	1.41	3.05	0.6	4.02	0.657	4.12
CCTCGGAGGACATCAGGAGGTCAGAGCTGCCAGA	1.63	1.87	1.11	1.17	-0.894	1.93	0.267	0.414	-0.801	-0.136	-0.368	0.307	-1.23	-1.84	1.23	2.19	0.0732	2.43	0.115	2.74
ATATGTAGGTTATTGGGTCATTCAGTTTGCGCAT	2.82	3.05	2.1	2.62	1.34	5.16	8.04	6.41	3.93	5.9	7.67	8.16	4.52	3.64	4.1	3.06	4.6	3.36	2.83	2.5
AGATCGAGGGCACGCTGAGTTGATAGCAGAGTAG	0.624	0.579	-0.704	0.248	-0.854	1.83	1.76	1.47	0.155	0.951	3.66	3.58	1.3	0.665	-0.311	1.31	0.0547	0.734	-0.531	2.42
